A short description of assay [1]: binders of probe aFSTL3 on microarray, primary screen, stem cell growth factor project, biochemical, small-molecule microarray, fluorescence 635/667 (AID 1064).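 Note: measures binding of the biotinylated anti-FSTL3 antibody to printed compounds.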 The conditions noted are these: higher = more signal.
The nature of assay [2]: binders from COS7 lysate, DM2A8 probe, primary screen, torsin A project, cell lysate, small-molecule microarray, fluorescence 635/667 (AID 1065). The conditions noted are these: higher = more signal, COS7 lysate expressing mutant human TOR1A.
Assay [3] in a line: binders of probe aFGF2 on microarray, primary screen, stem cell growth factor project, biochemical, small-molecule microarray, fluorescence 635/667 (AID 1067).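 Note: measures binding of biotinylated aFGF2 protein to printed compounds on slides; z-score merges feature fluorescence and signal-to-noise across triplicate slides.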 The note with it: higher = more signal.
Assay [4] in a line: binders of probe aFGF10 on microarray, primary screen, stem cell growth factor project, biochemical, small-molecule microarray, fluorescence 635/667 (AID 1071).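 Note: score merges 667 nm spot intensity and signal to noise from triplicate slides.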 The note with it: higher = more signal.
The target of assay [5] is Neurogenic locus notch homolog protein 2 (Homo sapiens) (UniProt Q04721). Kind of assay: Notch2 binders on small-molecule microarrays, primary screen, biochemical, small-molecule microarray, 635 nm fluorescence, stem cell growth factors (AID 1073). The conditions noted are these: Notch2 binding, higher = more signal.
Assay [6] deals with Pro-neuregulin-1, membrane-bound isoform (Homo sapiens) (UniProt Q02297). The assay can be described thus: NRG1 binders on small-molecule microarrays, primary screen, psychiatric disease protein project, biochemical, small-molecule microarray, fluorescence 635/667 (AID 1075).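 Note: score combines 667 nm spot fluorescence with signal to noise.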 The note with it: NRG1 binding, 635 nm fluorescence, higher = more signal.
In assay [7] the test system is Neuregulin-1 EGF-like domain. Kind of assay: binders of neuregulin-1 EGF-like domain, primary screen, biochemical, small-molecule microarray, 635 nm fluorescence (AID 1081).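 Note: binding of the protein to compounds printed on small-molecule microarray slides.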 The note with it: small-molecule microarray binding, higher = more signal.
Assay [8] in a line: FRG1 promoter luciferase signal modulators, primary screen, FRG1 inhibition for FSHD, cell-based, C2C12 myotubes, firefly/Renilla luciferase, luminescence (AID 1084). The note with it: higher = more signal, called active from +8 up or from −8 down.
A short description of assay [9]: binders of probe aFST on microarray, primary screen, stem cell growth factor project, biochemical, small-molecule microarray, fluorescence 635/667 (AID 1086).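 Note: score merges 667 nm fluorescence with signal-to-noise of each printed compound spot.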 The conditions noted are these: higher = more signal.
Assay [10] is described as follows: binders of probe aHhip on microarray, primary screen, stem cell growth factor project, biochemical, small-molecule microarray, fluorescence 635/667 (AID 1087).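 Note: score merges spot fluorescence at 667nm with spot signal to noise ratio.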 The note with it: higher = more signal.

The source made the active and inactive calls.

Chain of Neurogenic locus notch homolog protein 2 (Homo sapiens) (Q04721 whole entry, looked up, canonical isoform): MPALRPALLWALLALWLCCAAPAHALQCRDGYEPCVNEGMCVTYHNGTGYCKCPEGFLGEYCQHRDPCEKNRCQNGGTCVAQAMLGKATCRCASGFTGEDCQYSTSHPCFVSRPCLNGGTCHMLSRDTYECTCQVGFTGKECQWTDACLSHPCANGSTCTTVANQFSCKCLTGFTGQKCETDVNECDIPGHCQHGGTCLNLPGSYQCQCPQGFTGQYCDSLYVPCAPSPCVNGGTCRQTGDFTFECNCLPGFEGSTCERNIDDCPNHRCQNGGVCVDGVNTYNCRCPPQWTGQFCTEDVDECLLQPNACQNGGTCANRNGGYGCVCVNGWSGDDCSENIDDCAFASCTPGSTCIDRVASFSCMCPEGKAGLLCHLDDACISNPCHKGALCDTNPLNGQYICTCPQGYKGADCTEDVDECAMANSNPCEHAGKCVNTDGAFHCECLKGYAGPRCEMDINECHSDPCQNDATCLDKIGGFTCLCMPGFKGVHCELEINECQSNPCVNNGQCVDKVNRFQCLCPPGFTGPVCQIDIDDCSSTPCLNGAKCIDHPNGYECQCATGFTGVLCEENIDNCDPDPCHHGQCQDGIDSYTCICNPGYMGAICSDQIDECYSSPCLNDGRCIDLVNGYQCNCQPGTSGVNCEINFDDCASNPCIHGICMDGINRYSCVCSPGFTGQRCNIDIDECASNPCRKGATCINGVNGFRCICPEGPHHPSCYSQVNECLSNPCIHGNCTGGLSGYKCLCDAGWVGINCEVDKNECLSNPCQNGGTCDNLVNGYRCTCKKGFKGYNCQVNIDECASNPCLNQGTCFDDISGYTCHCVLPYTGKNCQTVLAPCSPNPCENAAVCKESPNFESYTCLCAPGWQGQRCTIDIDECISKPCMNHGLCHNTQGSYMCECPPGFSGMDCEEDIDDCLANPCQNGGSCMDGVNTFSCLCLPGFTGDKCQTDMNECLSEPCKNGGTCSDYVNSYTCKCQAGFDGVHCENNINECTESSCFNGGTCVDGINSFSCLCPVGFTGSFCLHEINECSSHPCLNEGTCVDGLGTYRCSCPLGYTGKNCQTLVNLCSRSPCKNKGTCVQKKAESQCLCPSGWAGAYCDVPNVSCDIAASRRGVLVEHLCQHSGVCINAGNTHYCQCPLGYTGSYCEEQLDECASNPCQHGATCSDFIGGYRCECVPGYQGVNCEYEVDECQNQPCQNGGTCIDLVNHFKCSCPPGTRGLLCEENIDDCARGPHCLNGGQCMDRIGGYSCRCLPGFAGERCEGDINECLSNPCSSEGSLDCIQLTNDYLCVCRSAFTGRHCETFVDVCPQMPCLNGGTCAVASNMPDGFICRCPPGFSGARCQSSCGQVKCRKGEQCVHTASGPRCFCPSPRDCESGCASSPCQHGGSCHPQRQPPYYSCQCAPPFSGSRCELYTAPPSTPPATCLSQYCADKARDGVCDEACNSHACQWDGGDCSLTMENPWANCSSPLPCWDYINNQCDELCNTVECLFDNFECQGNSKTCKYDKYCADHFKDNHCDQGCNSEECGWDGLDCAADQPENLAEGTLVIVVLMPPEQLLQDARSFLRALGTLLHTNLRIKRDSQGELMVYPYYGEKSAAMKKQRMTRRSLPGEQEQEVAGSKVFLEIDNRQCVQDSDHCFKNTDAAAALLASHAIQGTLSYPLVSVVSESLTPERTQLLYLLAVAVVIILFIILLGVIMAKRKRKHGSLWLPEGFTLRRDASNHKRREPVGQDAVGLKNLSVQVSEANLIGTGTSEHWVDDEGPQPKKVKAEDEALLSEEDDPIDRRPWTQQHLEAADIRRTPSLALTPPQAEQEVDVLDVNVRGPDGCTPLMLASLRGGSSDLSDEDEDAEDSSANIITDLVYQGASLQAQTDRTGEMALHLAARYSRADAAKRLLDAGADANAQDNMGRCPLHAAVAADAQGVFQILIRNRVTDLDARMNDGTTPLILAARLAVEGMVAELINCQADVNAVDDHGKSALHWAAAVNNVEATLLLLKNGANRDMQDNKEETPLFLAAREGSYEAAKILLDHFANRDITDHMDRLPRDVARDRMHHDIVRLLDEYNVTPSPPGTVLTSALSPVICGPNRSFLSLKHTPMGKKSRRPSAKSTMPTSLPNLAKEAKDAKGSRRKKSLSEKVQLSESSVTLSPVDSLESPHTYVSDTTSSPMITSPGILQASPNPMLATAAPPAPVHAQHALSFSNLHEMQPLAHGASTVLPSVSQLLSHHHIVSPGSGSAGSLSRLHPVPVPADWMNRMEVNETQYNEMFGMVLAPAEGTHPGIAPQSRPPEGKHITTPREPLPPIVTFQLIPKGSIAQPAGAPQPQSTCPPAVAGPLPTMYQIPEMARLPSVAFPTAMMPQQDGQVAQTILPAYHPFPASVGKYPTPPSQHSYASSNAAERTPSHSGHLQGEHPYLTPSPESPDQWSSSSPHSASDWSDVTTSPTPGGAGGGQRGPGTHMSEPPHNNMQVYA
Chain of Pro-neuregulin-1, membrane-bound isoform (Homo sapiens) (Q02297 whole entry, looked up, the tested form may be a part, canonical isoform): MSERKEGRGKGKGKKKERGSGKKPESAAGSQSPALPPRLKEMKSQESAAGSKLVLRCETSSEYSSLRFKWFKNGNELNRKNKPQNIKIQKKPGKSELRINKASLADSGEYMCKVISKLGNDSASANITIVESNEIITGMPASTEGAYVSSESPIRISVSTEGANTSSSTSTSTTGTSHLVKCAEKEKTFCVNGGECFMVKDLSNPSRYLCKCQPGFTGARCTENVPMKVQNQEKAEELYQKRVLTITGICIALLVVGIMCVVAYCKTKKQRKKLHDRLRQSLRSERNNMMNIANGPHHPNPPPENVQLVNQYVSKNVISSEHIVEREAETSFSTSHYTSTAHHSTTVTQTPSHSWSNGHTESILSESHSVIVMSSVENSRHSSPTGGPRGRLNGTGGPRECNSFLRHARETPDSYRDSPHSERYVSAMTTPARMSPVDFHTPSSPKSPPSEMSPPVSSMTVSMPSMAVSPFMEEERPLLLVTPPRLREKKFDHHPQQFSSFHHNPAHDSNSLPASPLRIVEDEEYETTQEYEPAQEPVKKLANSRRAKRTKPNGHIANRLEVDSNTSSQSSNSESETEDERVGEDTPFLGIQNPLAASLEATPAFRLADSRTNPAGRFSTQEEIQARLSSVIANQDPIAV

On to `COC(=O)[C@@]1(Cc2ccc(OC)cc2)[C@H]2c3cc(C(=O)N(C)C)n(C[C@H](O)CO)c3C[C@H]2CN1C(=O)c1ccccc1`, for which the composite z-score in assay [1] was found to be 1.37; in assay [2], 1.31; in assay [3] it was 0.263; in assay [4], 0.504; in [5] it was 1.76; in assay [6], 1.25. Besides, the composite z-score in [7] came out at 1.2; in [9] it was 1.73; in [10], 0.284. Besides, the z-score in assay [8] was 1.55 (inactive).
Take `CC(=O)c1ccc(C(O)C2C=CC3C(=O)N(c4ccccc4)C(=O)C3N2Nc2ccc(C#N)cc2)cc1` (stereo not given): the composite z-score is 0.0415 in [1]; 0.233 in assay [2]; -0.122 in assay [3]; -0.0474 in [4]; 0.833 in assay [5]; 1.5 in assay [6]. Moreover, the composite z-score is 0.609 in assay [7], 0.766 in assay [9] and -0.0645 in assay [10]. The z-score in assay [8] is -0.0141 (inactive).
As to `C[C@H]1NC(=O)[C@@]23C(=O)N[C@@H](Cc4ccccc4)C2[C@H](C)[C@@]2(C)O[C@H]2C3/C=C/C/C=C\CNC(=O)[C@H](Cc2ccccc2)NC1=O` (stereo not given in full), the composite z-score in assay [1] is -0.536; in assay [2], 0.0198; in [3], -0.206; in [4], 0.533; in assay [5], -0.158; in assay [6], 1.4. Also, the composite z-score was 1.11 in assay [7], -0.107 in [9] and -0.137 in [10]. The z-score in assay [8] is 1.8 (inactive).
For `COc1cc2c(cc1OC)CN(C(=O)[C@@H]1[C@H]3C(=O)O[C@H](c4ccccc4)[C@H](c4ccccc4)N3[C@H](c3ccc(OCCO)cc3)[C@@]13C(=O)Nc1ccccc13)CC2`, the composite z-score in [1] is -0.164; in assay [2], 0.562; in assay [3], 0.0373; in [4], 1.01; in [5], 1.16; in [6] it was 1.42. For the same compound, the composite z-score in assay [7] turned out to be 1.23; in [9], 0.29; in assay [10], 0.0139. In addition, the z-score in assay [8] was 2.03 (inactive).
`CC(C)OC(=O)C=C1C[C@@H](c2ccc(C(F)(F)F)cc2)O[C@@H](c2ccc(C(F)(F)F)cc2)O1`: the composite z-score in [1] is -0.187; in assay [2], 1.92; in assay [3], -0.0288; in assay [4], 0.891; in assay [5], -0.316; in assay [6], 1.08. Besides, the composite z-score is 1 in assay [7], 0.0006 in assay [9] and -0.214 in assay [10]. Further, the z-score in assay [8] was 0.337 (inactive).
`O=C1C[C@@](C(=O)NCCN2CCOCC2)(c2ccc([N+](=O)[O-])cc2)[C@@H](c2ccc(CO)cc2I)N1C1CCCCC1`: the composite z-score was -0.218 in [1]; -0.0103 in assay [2]; -0.0736 in [3]; 0.262 in [4]; 0.64 in assay [5]; 0.148 in assay [6]. Besides, the composite z-score in [7] is 1.43; in assay [9], -0.0352; in assay [10] it was -0.0717. For the same compound, the z-score in assay [8] was 1.21 (inactive).
For the compound `CCCCN1CC=CC23O[C@@H]4/C=C\CCC(C)OC(=O)C4[C@H]2C(=O)N(C(CO)C(C)C)[C@@H]3C1=O` (stereo not given in full), the composite z-score in assay [1] was -0.513; in assay [2], 0.642; in assay [3], -0.0976; in assay [4] it was 0.291; in assay [5] it was -0.358; in assay [6], 0.362. Moreover, the values for the composite z-score in assay [7], in assay [9] and in assay [10] were 1.45, -0.19 and -0.201, respectively. Moreover, the z-score in assay [8] is -0.095 (inactive).
`COC(=O)C1=CC(CCCO)=CC(C2CC2)N(C)C=C1C(=O)OC` (stereo not given): the composite z-score was 0.0334 in assay [1]; -0.144 in assay [2]; -0.101 in [3]; -0.0269 in assay [4]; 0.448 in assay [5]; 2.06 in [6]. The composite z-score in [7] is 0.935; in [9] it was -0.308; in assay [10], -0.0994. The z-score in [8] was -0.327 (inactive).
For `C=CCOC(=O)[C@H]1[C@@H]2C(=O)O[C@@H](c3ccccc3)[C@@H](c3ccccc3)N2[C@@H](c2ccc(OCCOC(=O)[C@@H]3C[C@@H]4C(=O)N5CCC[C@H]5C(=O)N4[C@@H]3c3ccc(O)cc3)cc2)[C@]12C(=O)Nc1ccc(I)cc12`, the composite z-score is 0.011 in assay [1]; -0.123 in [2]; -0.201 in assay [3]; 0.126 in assay [4]; 0.344 in assay [5]; 0.929 in assay [6]. Further, the composite z-score is 0.718 in assay [7], -0.0935 in assay [9] and -0.367 in [10]. In addition, the z-score in [8] was 0.308 (inactive).
`COCCOC(=O)N1C(=O)[C@@]2(c3cc(C#CC4=CCCCC4)ccc31)[C@H](c1ccccc1OCCO)N1[C@H](c3ccccc3)[C@H](c3ccccc3)OC(=O)[C@H]1[C@@H]2C(=O)Nc1nc2ccccc2s1`: the composite z-score in assay [1] was -0.19; in assay [2], -0.0036; in [3], -0.0398; in assay [4], 0.359; in [5] it was 1.23; in [6] it was 0.953. Further, the figures for the composite z-score in assay [7], in [9] and in assay [10] were 1.08, 0.513 and 0.0373, respectively. Besides, in [8], the z-score is 1.41 (inactive).
For `CC1CC/C=C\[C@H]2OC34C=CCN(C(C)C)C(=O)[C@H]3N(CCCCCCO)C(=O)[C@@H]4C2C(=O)O1` (stereo not given in full), the composite z-score in assay [1] is 0.315; in [2], -0.671; in assay [3], -0.143; in assay [4] it was -0.178; in [5], -0.357; in [6], 1.06. Also, the figures for the composite z-score in assay [7], in assay [9] and in assay [10] were 0.147, -0.856 and -0.304, respectively. The z-score in assay [8] is 0.286 (inactive).

The values are drawn from PubChem BioAssay.
